# Screens from PubChem BioAssay.
# SENP6 inh = SENP6 protease inhibitors, primary screen, biochemical, luminescence, uHTS. Sentrin-specific protease 6 (Homo sapiens), Q9GZR1. 330,000 compounds, 1.8% hits. Recombinant SENP6 catalytic domain, aminoluciferin luminescence. inhibition, % at 10 µM;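 active = inhibition above about 50% at the single tested dose, limit read from the data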;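 also: plate controls were DMSO wells with enzyme for no effect and DMSO wells lacking enzyme for full effect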
# Platelet DG rel = inhibitors of platelet dense granule secretion, primary screen, cell-based, MLPCN, human platelets | inhibition, %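 (compounds screened at 7.5 µM in platelet-rich plasma)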 | 300,000 compounds, 0.22% hits | AID 1663, 2009 | human platelet-rich plasma, SFLLRN dense granule ATP release, luminescence;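 active = mean replicate score, as percent of positive control, at or above 50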
# SENP7 inh = SENP7 protease inhibitors, primary screen, biochemical, luminescence, uHTS; inhibition, % at 5 µM; Sentrin-specific protease 7 (Homo sapiens), Q9BQF6; AID 434973, 2010; 330,000 compounds, 1.5% hits; recombinant SENP7, Z-RLRGG-aminoluciferin luminescence, 40 min;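 active = inhibition above about 50% at the single test dose, limit read from the data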;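 also: plate controls were DMSO with enzyme for no effect and no enzyme buffer wells for full effect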
# HSP90 inh = HSP90 inhibitors, primary screen, cell lysate, luminescence | AID 1789, 2009 | inhibition, % at 5.6 µM | 290,000 compounds, 0.91% hits | Rabbit reticulocyte lysate, luciferase refolding luminescence, 3 h | Heat shock protein HSP 90 (rabbit reticulocyte lysate; luciferase refolding);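 active = inhibition above the screen-wide mean plus 3 SD, computed separately per campaign, cut at about 16% in these data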;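 also: 0% = DMSO wells and 100% = 60 µM geldanamycin wells; inhibitors lower the luminescence because luciferase stays unfolded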
# SENP8 block-1 = SENP8 protease inhibitors, primary screen, biochemical, luminescence; Sentrin-specific protease 8 (Homo sapiens), Q96LD8; purified SENP8, Z-RLRGG-aminoluciferin cleavage; inhibition, % at 10 µM; 330,000 compounds, 1.2% hits; AID 2540, 2010; in the data active = inhibition above about 50%
# Target sequence (Q96LD8 whole entry, looked up): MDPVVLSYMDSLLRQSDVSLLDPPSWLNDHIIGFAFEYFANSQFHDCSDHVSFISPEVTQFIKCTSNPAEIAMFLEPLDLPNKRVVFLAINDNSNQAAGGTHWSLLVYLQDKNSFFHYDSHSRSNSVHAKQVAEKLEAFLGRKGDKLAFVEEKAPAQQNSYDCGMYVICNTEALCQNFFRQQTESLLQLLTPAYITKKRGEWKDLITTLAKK
# SENP8 block-2 = human SENP8 protease inhibitors, primary screen, biochemical, fluorescence, Nedd8 protein substrate, uHTS; Sentrin-specific protease 8 (Homo sapiens), Q96LD8; recombinant SENP8; inhibition, % at 20 µM; 360,000 compounds, 0.64% hits; in the data active = inhibition mostly above about 40%, no sharp cut-off; inactive = mostly below about 27%
# SENP8 confirm = SENP8 protease inhibitors, retest, confirmation, biochemical, luminescence, single concentration; shares compounds with SENP7 inh; Recombinant SENP8, Z-RLRGG-aminoluciferin luminescence, 60 min; inhibition, % at 12.5 µM; 6,200 compounds, 40% hits; AID 488912, 2010;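 active = mean inhibition across replicates above about 50%, limit read from the data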
# SENP6 confirm = SENP6 protease inhibitors, confirmation, biochemical, luminescence, single concentration; shares compounds with SENP7 inh; recombinant SENP6, Z-RLRGG-aminoluciferin luminescence; inhibition, % at 12.5 µM; 6,200 compounds, 58% hits; AID 488915, 2010
# SENP7 confirm = SENP7 protease inhibitors, retest, confirmation, biochemical, luminescence, single concentration; shares compounds with SENP7 inh; recombinant SENP7, Z-RLRGG-aminoluciferin luminescence, 40 min; inhibition, % at 12.5 µM; 6,200 compounds, 69% hits
# Casp3 SENP sel = caspase-3 protease inhibitors, confirmation, selectivity assay for SENP inhibitor project, biochemical, single concentration. shares compounds with SENP7 inh. purified caspase-3, Z-DEVD-aminoluciferin luminescence, 60 min. inhibition, % at 12.5 µM. 6,200 compounds, 60% hits;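 active = mean inhibition above about 50%, limit read from the data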;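 also: plate controls were enzyme with DMSO for no effect and wells without caspase-3 for full effect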
# Target sequence (P42574 28-227 limits assumed): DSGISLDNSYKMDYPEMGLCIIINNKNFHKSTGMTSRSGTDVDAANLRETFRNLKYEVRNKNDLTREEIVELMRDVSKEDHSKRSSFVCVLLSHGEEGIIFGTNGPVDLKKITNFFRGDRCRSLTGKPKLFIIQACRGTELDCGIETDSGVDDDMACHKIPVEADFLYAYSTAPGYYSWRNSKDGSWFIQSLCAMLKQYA
# Luc interf = luminescence interference (SENP counter-screen); shares compounds with SENP7 inh; 6,200 compounds, 39% hits; inhibition, % at 12.5 µM; Pre-incubated SENP8/Z-RLRGG-aminoluciferin, luciferase luminescence interference;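 active = mean inhibition above about 50% when retested at one dose, limit read from the data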;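 also: plate controls were DMSO wells with completed reaction for no effect and substrate without enzyme for full effect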
# * hit, by the source's call; nt = not tested or not shown. An excerpt weighted towards active compounds, which were near 2.8% of everything screened.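 The calls were made as follows, unless noted: active = mean inhibition above about 50% in the one-dose retest (limit read from the data); inactive = the rest.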
SMILES,SENP6 inh,Platelet DG rel,SENP7 inh,HSP90 inh,SENP8 block-1,SENP8 block-2,SENP8 confirm,SENP6 confirm,SENP7 confirm,Casp3 SENP sel,Luc interf
Cc1cc(NC2CCCC2)n2nc(C)c(-c3ccccc3)c2n1,-5,-1,1,0,4,-276,nt,nt,nt,nt,nt
Cc1[nH]nc(SCC(=O)N2CCCCCC2)c1[N+](=O)[O-],-16,14,11,1,52*,14,98*,100*,103*,99*,88*
CC(C)C1Oc2ccccc2C(=O)N(CC(=O)c2ccc3c(c2)OCCO3)C1=O (stereo not given),16,-5,56*,6,-20,4,2,6,13,26,-4
COc1ccccc1NC(=O)Nc1ccc(N2CCOCC2)cc1,64*,15,56*,-1,39,11,65*,62*,87*,80*,66*
O=C1N=c2ccccc2=C1c1sc(NS(=O)(=O)Cc2ccccc2)nc1O,88*,-3,69*,-7,40,33,78*,73*,92*,39,38
CCOc1ccccc1C(=O)OCC(=O)NCCNC(=O)COC(=O)c1ccccc1OCC,-1,-1,-6,-4,1,6,nt,nt,nt,nt,nt
CCCS(=O)(=O)NC(=O)C1(C)CCCN(C(=O)c2ccc3ccccc3c2)C1 (stereo not given),nt,nt,nt,nt,nt,25,nt,nt,nt,nt,nt
Cc1cccc(NC(=O)c2ccc(F)c(S(=O)(=O)NCc3ccco3)c2)c1,52*,3,36,1,38,-4,39,33,63*,44,51*
COc1ccc(CCNC(=O)CCn2c(SCC(=O)N3CCCC3)nc3ccccc3c2=O)cc1OC,70*,0,2,3,-1,11,12,4,0,-3,-2
CC(=O)Oc1ccc(/C=C2/Oc3ccccc3C2=O)cc1,87*,19,78*,4,83*,-86,40,61*,44,71*,33
CCc1cc(C(=O)Nc2ccc(OC)nc2)sc1C,-15,18,-5,nt,-10,7,nt,nt,nt,nt,nt
CC(=O)/C(N=Nc1ccc2c(c1)OCO2)=C(\C)O,84*,15,83*,-4,59*,8,-10,37,78*,74*,28
CCC(=O)OCCNc1cc(SCCC(=O)OC)c2nonc2c1[N+](=O)[O-],37,10,11,-4,13,32,nt,nt,nt,nt,nt
COc1ccc2nc(N3CCC(C)CC3)c(C#N)cc2c1,72*,0,-5,2,11,-326,6,6,9,4,5
CC(C)c1ccc(-n2nc3ccc(N)cc3n2)cc1,88*,2,29,1,73*,-420,1,88*,98*,56*,20
Cc1ccccc1C(=O)NCCN1CCOCC1,-20,-6,-15,0,-11,1,nt,nt,nt,nt,nt
CC(C)Nc1ccc(C(CC(N)=O)NC(=O)c2ccc(Br)cc2)cc1[N+](=O)[O-] (stereo not given),-5,-3,3,nt,-4,17,nt,nt,nt,nt,nt
COc1ccc(NC(=O)c2ccccc2F)cc1Cl,81*,30,79*,3,76*,18,83*,84*,92*,88*,21
O=C1C(=O)c2ccccc2C(O)=C1CCCCl,55*,4,8,9,26,21,53*,66*,13,8,1
CCCCNC(=O)c1nc(C2CCN(S(=O)(=O)c3ccc(OC(F)(F)F)cc3)CC2)oc1-c1ccccc1,nt,nt,nt,nt,nt,13,nt,nt,nt,nt,nt
O=C(NCc1ccccc1)C12CC3CC(CC(C3)C1)C2,-17,6,-3,2,-12,5,nt,nt,nt,nt,nt
CC(=Nc1ccc(O)cc1)c1sc2ccccc2c1O,89*,nt,79*,-3,75*,16,80*,80*,96*,68*,81*
COc1cccc(NC(=O)C(C)C)c1,-15,4,4,nt,4,8,nt,nt,nt,nt,nt
CCCOc1ccc(C(=O)CCNC(Cc2c[nH]c3ccccc23)C(=O)O)cc1 (stereo not given),5,-2,4,-2,-8,-2,nt,nt,nt,nt,nt
O=C(c1cccs1)N1CCN(c2nc3c(F)cc(F)cc3s2)CC1,3,5,-1,nt,-7,2,nt,nt,nt,nt,nt
SMILES,SENP6 inh,Platelet DG rel,SENP7 inh,HSP90 inh,SENP8 block-1,SENP8 block-2,SENP8 confirm,SENP6 confirm,SENP7 confirm,Casp3 SENP sel,Luc interf
COc1ccccc1NC(=S)NNC(=O)c1ccccc1Br,75*,1,71*,-5,46,-13,21,16,15,6,15
CCN(CC)CCN1C(=O)C2C(C(=O)Nc3ccc(C(C)C)cc3)C3C=CC2(O3)C1C(=O)NC1CCCCC1 (stereo not given),-7,-1,-1,-2,0,0,nt,nt,nt,nt,nt
COc1cc2oc3ccccc3c(=O)c2cc1OC,-3,4,2,-4,11,-206,nt,nt,nt,nt,nt
CCCCN1C=CC(=C2C(=O)c3ccccc3C2=O)C=C1,92*,29,78*,83*,89*,12,-2,92*,100*,95*,41
CSc1nc2ccc(NC(=O)c3ccc(=O)n(C)n3)cc2s1,92*,37,84*,-2,71*,5,-4,31,61*,55*,26
O=c1c2cc([N+](=O)[O-])cc([N+](=O)[O-])c2[nH]n1-c1ccccc1,64*,4,0,-2,46,31,55*,51*,79*,71*,73*
